In publication PMC5540273 (PLoS ONE, 2017):

How the values were obtained:
Settings in all cases: concentration: 1 μM, replicates: in singlicate; n = 1
AAK1 = test system: AAK1
ABL1-nonphosphorylated = test system: ABL1-nonphosphorylated
ABL1-phosphorylated = test system: ABL1-phosphorylated
ABL2 = test system: ABL2
ACVR1B = test system: ACVR1B
ACVR1 = test system: ACVR1
ACVR2A = test system: ACVR2A
ACVR2B = test system: ACVR2B
ACVRL1 = test system: ACVRL1
ADCK3 = test system: T1, ADCK3
T1 construct: gene CABC1

ADCK4 = test system: ADCK4
AKT1 = test system: AKT1
AKT2 = test system: AKT2
AKT3 = test system: AKT3
ALK = test system: ALK
AMPK-alpha1 = test system: T2, AMPK-alpha1
T2 construct: gene PRKAA1

AMPK-alpha2 = test system: T3, AMPK-alpha2
T3 construct: gene PRKAA2

ANKK1 = test system: ANKK1
ARK5 = test system: T4, ARK5
T4 construct: gene NUAK1

ASK1 = test system: T5, ASK1
T5 construct: gene MAP3K5
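Note: KINOMEscan kinase panel screen.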

Compound	%Inh (AAK1) [%]	%Inh (ABL1-nonphosphorylated) [%]	%Inh (ABL1-phosphorylated) [%]	%Inh (ABL2) [%]	%Inh (ACVR1B) [%]	%Inh (ACVR1) [%]	%Inh (ACVR2A) [%]	%Inh (ACVR2B) [%]	%Inh (ACVRL1) [%]	%Inh (ADCK3) [%]	%Inh (ADCK4) [%]	%Inh (AKT1) [%]	%Inh (AKT2) [%]	%Inh (AKT3) [%]	%Inh (ALK) [%]	%Inh (AMPK-alpha1) [%]	%Inh (AMPK-alpha2) [%]	%Inh (ANKK1) [%]	%Inh (ARK5) [%]	%Inh (ASK1) [%]
c1ccc(Oc2ccc(Nc3ccnc4cc(-c5ccc(CNCCN6CCOCC6)o5)ccc34)cc2)nc1 [GW567145]	6	78	12	6	0	8	0	14	0	2	31	0	10	0	0	0	0	34	44	0
COc1cc2c(cc1OCCN1CCNCC1)ncc1c3ccc(C#N)cc3[nH]c21	96.2	68	55	8	0	0	0	0	0	13	5	0	0	0	26	15	4	37	22	0
Cl.Cl.NCC(C(=O)Nc1cc(Br)c(-c2ccnc3[nH]ccc23)s1)c1ccccc1 (stereo not shown) [GSK1269851]	78	14	32	35	67	47	0	5	0	65	95.7	61	25	66	39	0	0	0	0	0
Cc1ccc(F)c(C(=O)Nc2cccc(-c3nn4ccccc4c3-c3ccnc(Nc4cccc(F)c4)n3)c2)c1F [GSK361061]	16	26	0	62	60	23	7	43	38	0	37	0	7	0	7	8	17	33	20	2
COc1ccc(Nc2nccc(N3CCC(NC(=O)Nc4cccc(OC)c4)C3)n2)cc1 (stereo not shown) [GSK1379742]	4	0	0	12	0	7	0	0	0	1	14	0	0	0	25	1	0	0	25	5
COc1ccc(-c2coc3ccc(-c4nnc(SCc5ccc(OC)c(C(F)(F)F)c5)o4)cc23)cc1	2	13	0	24	7	28	0	0	26	21	10	4	0	0	0	31	0	38	0	17
c1ccc(-c2n[nH]cc2Nc2ccnc3ccccc23)nc1 [GW694077]	82	0	0	0	0	30	0	0	0	3	51	0	2	0	21	0	0	75	0	0
CN1CCN(Cc2cccc(-c3ccc4c(Nc5ccc(Oc6ccccc6)cc5)ccnc4c3)c2)CC1 [GW578342]	10	91.6	20	23	0	0	0	0	0	8	9	0	11	0	23	8	0	6	0	0
